# In PubChem BioAssay (NCATS):
# Inconclusive results are not listed. Entries that show only a call come without a potency. Calls of active or inactive are those of the source. Unless noted, the call rests on the fitted dose curve; in most records, active means well fitted curve in the direction sought with a large enough effect; inconclusive means small, poorly fitted or top-dose-only effect, or another doubt; inactive means no such curve, though single readings can be large; an effect the other way counts as inactive or inconclusive.
# Legend:
# [1] = Cytometric Cell-Based qHTS for Inhibitors of the mTORC1 Signaling Pathway in MEF (Tsc2-/-, p53-/-) Cells (AID 2660);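 further: percent of cells above a phospho-rpS6 to PI ratio cutoff in each well; series mostly up to about 38 µM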
# How it was run: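 Tsc2-/-, p53-/- MEFs (empty vector) exposed to compound 24 h at 37 C, fixed, stained with Alexa-488 anti-phospho-rpS6 Ser235/236 and propidium iodide. Acumen laser scanning; phospho-S6/PI ratio thresholded against 7.5 nM rapamycin, reported as % positive cells.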
# [2] = High Content Imaging Cell-Based qHTS for Inhibitors of the mTORC1 Signaling Pathway in MEF (Tsc2-/-, p53-/-) Cells (AID 2666);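 further: percent of cells scored positive for phospho-rpS6 Ser235/236 immunostaining by imaging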
# How it was run: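 Tsc2-/-, p53-/- MEFs (empty-vector stable) grown in DMEM + 10% FBS were exposed to compounds for 24 hrs at 37 degree Celsius, fixed, and stained with Alexa-488 anti-phospho-rpS6 Ser235/236 plus Hoechst. Imaging gave the percentage of positive cells per well.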
# [3] = High Content Imaging Cell-Based qHTS for Inhibitors of the mTORC1 Signaling Pathway in MEF Cells (AID 2667); further: potency means the concentration at half of the fitted maximal effect
# How it was run: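 Tsc2-/-, p53-/- MEFs stably re-expressing WT Tsc2, grown in DMEM + 10% FBS, were treated with compounds for 24 hrs at 37 degree Celsius, fixed, and stained with Alexa-488 phospho-rpS6 Ser235/236 antibody plus Hoechst; results given as % positive cells.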
# [4] = Cytometry Cell-Based qHTS for Inhibitors of the mTORC1 Signaling Pathway in MEF cells (AID 2668); further: potency means the concentration at half of the fitted maximal effect
# How it was run: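 WT MEFs (Tsc2-/-, p53-/- stably re-expressing WT Tsc2) in DMEM + 10% FBS received compounds 24 hrs after plating, for 24 hrs at 37 degree Celsius. Fixed cells stained with Alexa-488 anti-phospho-rpS6 Ser235/236 and propidium iodide; laser-scanning cytometry read-out.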
# [5] = biological target: Ubiquitin carboxyl-terminal hydrolase 2 (Homo sapiens) (UniProt O75604); assay: qHTS Validation Assay for Inhibitors of Ubiquitin-specific Protease USP2a Using CHOP2 as the Reporter (AID 463106)
# How it was run: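 Readout was coupled fluorescence (Ex 485/Em 531 nm), read 60 min after adding 25 nM final Ub-CHOP2 and 25 nM reporter substrate. Beforehand, 10 nM final USP2 core had 30 min at RT with compound in pH 8.0 buffer. Curves were fitted after normalization to NEM and flagged for artifacts using time-zero reads.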
# [6] = biological target: DNA polymerase III PolC-type (Bacillus subtilis (strain 168)) (UniProt P13267); assay: qHTS Validation Assay for the Inhibitors of DNA Replication in Gram-Positive Bacteria (AID 485295);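 further: PicoGreen fluorescence of double-stranded DNA made on primed circular M13 template; series mostly up to about 57 µM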
# How it was run: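 Reconstituted B. subtilis holoenzyme (Pol III, beta clamp, SSB, primase) was preincubated with compound at room temperature, then given single-stranded circular M13Gori plus dNTPs and NTPs. EDTA-containing PicoGreen stopped the reaction, and dsDNA product was read by fluorescence.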
# [7] = biological target: Tumor susceptibility gene 101 protein (Homo sapiens) (UniProt Q99816); assay: qHTS Validation Assay for Iinhibitors of HIV-1 Budding by Blocking the Interaction of PTAP/TSG101 (AID 485342; calls by dose curve)
# How it was run: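 Tsg101 binding domain (10 uM final) in pH 7.5 HEPES/NaCl/Tween 20/EDTA/TCEP buffer was mixed with pin-transferred compounds, then FITC-labeled PTAP peptide (50 nM final) was added; after 20 min at r.t., fluorescence polarization was read.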
# [8] = biological target: ATP-dependent 6-phosphofructokinase (Trypanosoma brucei brucei) (UniProt O15648); assay: qHTS Validation Assay to Find Inhibitors of T. brucei phosphofructokinase (AID 485368); further: potency means the concentration at half of the fitted maximal effect
# How it was run: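 Luminescent ADP detection measures PFK turnover of fructose-6-phosphate (0.5 mM) with ATP (0.1 mM) at pH 8.0. Reaction runs 45 min at room temperature with 1.25 nM enzyme; inhibitors tested as titrations up to 57 uM.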
# [9] = biological target: Beta-2 adrenergic receptor (Homo sapiens) (UniProt P07550); assay: qHTS validation assay of beta-arrestin-biased ligands of beta2-adrenergic receptor (AID 485366)
# How it was run: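 qHTS, Tango cells, 1500 cells/well, DMEM + 1% FBS. Cpd 18 hr at 37 degrees C. Luciferin/ATP/CoA detection mix, 15 min RT, luminescence read. %Activity from corrected signal; CRC fit, curve class.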
# [10] = qHTS Validation Assay to Find Inhibitors of Chronic Active B-Cell Receptor Signaling (AID 485345; active means well fitted curve in the direction sought with a large enough effect in the main read-out, with a control signal flat, not every such curve was filed as active)
# How it was run: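 Read-out: ratio of filter-corrected green (IkappaBalpha fusion) to red (native) luciferase signal in doxycycline-induced TMD8 cells after 4 h at 37C. Titration spanned 46 uM–3 nM; Data were normalised to basal cells and 10 uM MG-132 wells.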
# Sequence of ATP-dependent 6-phosphofructokinase (Trypanosoma brucei brucei) (O15648 whole entry, looked up): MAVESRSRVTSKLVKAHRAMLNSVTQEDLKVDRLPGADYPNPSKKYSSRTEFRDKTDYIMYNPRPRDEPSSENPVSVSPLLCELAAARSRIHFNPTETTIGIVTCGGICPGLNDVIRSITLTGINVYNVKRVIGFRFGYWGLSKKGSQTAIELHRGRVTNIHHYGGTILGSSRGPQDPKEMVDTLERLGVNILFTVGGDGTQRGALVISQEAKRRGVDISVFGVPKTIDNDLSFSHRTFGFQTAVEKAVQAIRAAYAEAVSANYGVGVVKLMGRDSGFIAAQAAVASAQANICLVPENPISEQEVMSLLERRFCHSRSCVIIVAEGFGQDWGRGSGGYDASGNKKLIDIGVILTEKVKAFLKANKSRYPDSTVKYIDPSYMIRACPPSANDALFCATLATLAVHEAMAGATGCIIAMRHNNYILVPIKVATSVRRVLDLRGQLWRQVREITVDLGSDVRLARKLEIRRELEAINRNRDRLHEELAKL
# Sequence of DNA polymerase III PolC-type (Bacillus subtilis (strain 168)) (P13267 whole entry, looked up): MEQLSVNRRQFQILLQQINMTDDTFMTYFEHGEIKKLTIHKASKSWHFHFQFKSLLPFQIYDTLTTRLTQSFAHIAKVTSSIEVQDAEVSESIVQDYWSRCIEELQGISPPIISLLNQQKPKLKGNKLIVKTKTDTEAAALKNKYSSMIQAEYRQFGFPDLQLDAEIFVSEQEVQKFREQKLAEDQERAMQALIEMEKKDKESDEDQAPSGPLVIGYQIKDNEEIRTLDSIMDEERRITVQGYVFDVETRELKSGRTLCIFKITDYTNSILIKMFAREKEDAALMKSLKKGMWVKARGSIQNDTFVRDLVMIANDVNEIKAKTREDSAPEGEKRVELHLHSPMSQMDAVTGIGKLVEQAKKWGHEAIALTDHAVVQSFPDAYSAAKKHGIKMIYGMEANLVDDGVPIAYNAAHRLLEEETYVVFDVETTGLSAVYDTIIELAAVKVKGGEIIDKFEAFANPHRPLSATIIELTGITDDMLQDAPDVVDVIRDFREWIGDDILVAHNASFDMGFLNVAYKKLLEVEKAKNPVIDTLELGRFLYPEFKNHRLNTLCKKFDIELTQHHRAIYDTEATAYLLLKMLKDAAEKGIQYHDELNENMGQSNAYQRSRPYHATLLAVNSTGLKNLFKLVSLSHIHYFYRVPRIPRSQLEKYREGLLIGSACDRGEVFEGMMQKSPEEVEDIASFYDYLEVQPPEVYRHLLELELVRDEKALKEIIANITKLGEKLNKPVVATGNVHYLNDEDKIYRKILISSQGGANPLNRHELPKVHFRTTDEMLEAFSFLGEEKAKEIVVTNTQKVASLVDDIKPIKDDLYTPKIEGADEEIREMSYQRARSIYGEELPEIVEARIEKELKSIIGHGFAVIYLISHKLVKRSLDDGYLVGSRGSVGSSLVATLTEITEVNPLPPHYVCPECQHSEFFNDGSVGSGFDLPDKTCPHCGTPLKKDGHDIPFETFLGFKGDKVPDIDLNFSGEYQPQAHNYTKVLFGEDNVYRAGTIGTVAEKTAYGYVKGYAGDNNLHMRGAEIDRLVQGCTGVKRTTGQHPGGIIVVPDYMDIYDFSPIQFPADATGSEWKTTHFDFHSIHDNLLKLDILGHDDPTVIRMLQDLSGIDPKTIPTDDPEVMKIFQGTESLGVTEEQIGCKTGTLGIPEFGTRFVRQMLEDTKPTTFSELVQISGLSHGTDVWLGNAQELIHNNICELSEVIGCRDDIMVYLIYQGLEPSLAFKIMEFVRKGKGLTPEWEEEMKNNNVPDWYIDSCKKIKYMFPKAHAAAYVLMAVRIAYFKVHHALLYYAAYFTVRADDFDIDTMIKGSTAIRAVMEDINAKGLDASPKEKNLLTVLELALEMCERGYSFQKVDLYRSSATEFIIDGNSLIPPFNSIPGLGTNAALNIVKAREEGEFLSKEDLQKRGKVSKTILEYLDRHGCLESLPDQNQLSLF
# Sequence of Tumor susceptibility gene 101 protein (Homo sapiens) (Q99816 whole entry, looked up, the tested form may be a part): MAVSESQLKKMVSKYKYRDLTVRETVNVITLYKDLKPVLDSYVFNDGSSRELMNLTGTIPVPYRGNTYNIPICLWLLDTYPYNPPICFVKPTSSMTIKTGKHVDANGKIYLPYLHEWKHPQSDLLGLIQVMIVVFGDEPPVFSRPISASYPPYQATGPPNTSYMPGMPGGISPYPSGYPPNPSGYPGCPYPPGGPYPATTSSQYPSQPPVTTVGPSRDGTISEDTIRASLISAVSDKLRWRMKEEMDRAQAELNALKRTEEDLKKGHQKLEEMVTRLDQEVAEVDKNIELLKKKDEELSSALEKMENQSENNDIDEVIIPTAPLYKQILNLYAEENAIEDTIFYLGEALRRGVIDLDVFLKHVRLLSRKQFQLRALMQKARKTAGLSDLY
# Sequence of Ubiquitin carboxyl-terminal hydrolase 2 (Homo sapiens) (O75604 whole entry, looked up): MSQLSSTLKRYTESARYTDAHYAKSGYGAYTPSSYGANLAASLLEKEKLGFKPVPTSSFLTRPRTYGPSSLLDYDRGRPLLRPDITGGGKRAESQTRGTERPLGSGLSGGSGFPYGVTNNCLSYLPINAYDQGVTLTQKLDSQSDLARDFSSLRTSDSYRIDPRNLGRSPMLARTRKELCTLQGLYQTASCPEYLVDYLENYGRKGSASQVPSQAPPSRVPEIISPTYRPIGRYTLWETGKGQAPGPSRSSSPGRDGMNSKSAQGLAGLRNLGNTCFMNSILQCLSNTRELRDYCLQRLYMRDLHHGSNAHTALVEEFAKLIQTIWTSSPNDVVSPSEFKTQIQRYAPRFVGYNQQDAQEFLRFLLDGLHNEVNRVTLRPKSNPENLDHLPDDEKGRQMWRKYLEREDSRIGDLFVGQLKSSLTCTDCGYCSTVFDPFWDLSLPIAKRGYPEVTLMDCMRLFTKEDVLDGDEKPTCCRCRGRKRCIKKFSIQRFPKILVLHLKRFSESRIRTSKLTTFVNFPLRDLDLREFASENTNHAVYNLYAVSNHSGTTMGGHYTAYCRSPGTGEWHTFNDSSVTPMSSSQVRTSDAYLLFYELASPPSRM
# Sequence of Beta-2 adrenergic receptor (Homo sapiens) (P07550 whole entry, looked up): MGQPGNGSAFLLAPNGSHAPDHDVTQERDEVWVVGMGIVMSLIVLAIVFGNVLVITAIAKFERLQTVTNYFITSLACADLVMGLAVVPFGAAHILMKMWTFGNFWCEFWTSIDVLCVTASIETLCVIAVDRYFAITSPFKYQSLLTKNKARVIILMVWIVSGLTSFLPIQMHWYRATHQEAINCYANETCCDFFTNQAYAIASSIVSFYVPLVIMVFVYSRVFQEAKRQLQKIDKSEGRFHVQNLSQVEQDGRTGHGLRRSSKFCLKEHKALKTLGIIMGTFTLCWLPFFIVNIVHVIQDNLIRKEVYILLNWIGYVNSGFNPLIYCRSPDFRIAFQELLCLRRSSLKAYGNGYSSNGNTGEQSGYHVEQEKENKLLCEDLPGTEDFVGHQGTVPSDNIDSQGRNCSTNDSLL
Structure (SMILES),outcome [1],Potency [2],Potency [3],Potency [4],Potency [5],Potency [6],outcome [7],Potency [8],outcome [9],outcome [10]
NC(=O)C1=CN(C2OC(COP(=O)(O)OP(=O)(O)OC[C@H]3O[C@@H](n4cnc5c(N)ncnc54)[C@H](OP(=O)(O)O)[C@@H]3O)C(O)C2O)C=CC1 (stereo not given in full),inactive,inactive,inactive,inactive,inactive,inactive,inactive,inactive,,
COc1ccc2c(c1)CCC1C2CC[C@@]2(C)C1CC[C@@H]2NCCCCCCN1C(=O)CCC1=O (stereo not given in full),inactive,inactive,3.69 µM (active),4.65 µM (active),inactive,inactive,inactive,,inactive,
NC(=S)c1ccc[n+]([C@@H]2O[C@@H](COP(=O)([O-])OP(=O)(O)OC[C@H]3O[C@@H](n4cnc5c(N)ncnc54)[C@H](OP(=O)(O)O)[C@@H]3O)C(O)C2O)c1 (stereo not given in full),inactive,inactive,inactive,inactive,inactive,,,inactive,inactive,
O=[N+]([O-])c1ccc(CSc2ncnc3c2ncn3[C@@H]2O[C@H](CO)[C@@H](O)[C@H]2O)cc1,inactive,inactive,inactive,inactive,inactive,,,15.1 µM (active),inactive,
C=C[C@H]1CN2CC[C@@H]1C[C@@H]2[C@@H](O)c1ccnc2ccc(OC)cc12,inactive,inactive,inactive,inactive,,inactive,inactive,inactive,inactive,inactive
CCC1C(=O)OCC1Cc1cncn1C (stereo not given),inactive,inactive,inactive,inactive,inactive,inactive,inactive,inactive,inactive,inactive
CNC(=O)[C@H]1O[C@@H](n2cnc3c(NCc4cccc(I)c4)ncnc32)[C@H](O)[C@@H]1O,inactive,inactive,inactive,inactive,,inactive,,,inactive,
CCCCCCCCc1ccc(-c2ccc(C(=O)O)cc2)cc1,inactive,inactive,inactive,,inactive,inactive,inactive,inactive,inactive,
NC[C@H]1O[C@@H](n2cnc3c(N)ncnc32)[C@H](O)[C@@H]1O,inactive,inactive,inactive,inactive,inactive,,inactive,inactive,inactive,
Nc1ncnc2c1ncn2[C@@H]1O[C@H](COP(=O)(O)OP(=O)(O)OP(=O)(O)OP(=O)(O)OC[C@@H]2O[C@H](n3cnc4c(N)ncnc43)[C@@H](O)[C@H]2O)[C@@H](O)[C@H]1O,inactive,inactive,inactive,inactive,,inactive,inactive,,,
Clc1ccc(N2CCN(Cc3cc4ccccn4n3)CC2)cc1,inactive,inactive,inactive,inactive,inactive,inactive,,inactive,inactive,inactive
CCNC(=O)[C@H]1O[C@@H](n2cnc3c(N)nc(NCCc4ccc(CCC(=O)O)cc4)nc32)[C@H](O)[C@@H]1O,inactive,inactive,inactive,inactive,,inactive,inactive,,inactive,
CNC(=O)[C@H]1O[C@@H](n2cnc3c(NCc4ccc(N)cc4)ncnc32)[C@H](O)[C@@H]1O,inactive,inactive,inactive,inactive,,inactive,inactive,inactive,inactive,
O=C1NC(=O)/C(=C/c2ccc(-c3ccc(F)cc3O)o2)S1,inactive,inactive,inactive,inactive,inactive,,inactive,,,
Nc1nc(Nc2ccccc2)nc2c1ncn2[C@@H]1O[C@H](CO)[C@@H](O)[C@H]1O,inactive,inactive,inactive,inactive,inactive,,inactive,,inactive,
C=CC(=O)c1ccc(CCCCCC)cc1,inactive,inactive,inactive,inactive,inactive,,inactive,,inactive,
N.N.N.N.N.N.N.N.N.N.N.N.N.N.O.O.[Ru+4].[Ru+5].[Ru+5],inactive,inactive,inactive,inactive,,,,,inactive,
CC(N)C(=O)OC(C)(C)Cc1ccc(Cl)cc1 (stereo not given),inactive,inactive,inactive,inactive,inactive,inactive,inactive,,inactive,inactive
O=P(O)(O)C(Cl)(Cl)P(=O)(O)O,inactive,inactive,inactive,inactive,inactive,,,,inactive,inactive
Cc1ccc(S(=O)(=O)/C=C/C#N)cc1,inactive,inactive,inactive,,inactive,inactive,inactive,,inactive,
NCC1OC(O[C@H]2[C@H](O)[C@@H](OC3C(O)C(N)CC(N)C3OC3OC(CO)C(O)C(O)C3N)O[C@@H]2CO)C(N)C(O)C1O (stereo not given in full),inactive,inactive,inactive,inactive,,,inactive,,inactive,inactive
C[N+](C)(C)CCOP(=O)(O)OP(=O)([O-])OC[C@H]1O[C@@H](n2ccc(N)nc2=O)[C@H](O)[C@@H]1O,inactive,inactive,inactive,inactive,inactive,,inactive,inactive,,inactive
Nc1nc(SCc2ccc([N+](=O)[O-])cc2)c2ncn([C@@H]3O[C@H](CO)[C@@H](O)[C@H]3O)c2n1,inactive,inactive,inactive,inactive,inactive,inactive,inactive,,inactive,
C=CC(C)=C[C@@]1(C)SC(=O)C(C)=C1O,inactive,inactive,inactive,inactive,inactive,,,,inactive,inactive
Cc1nc2sccn2c(=O)c1CCN1CCC(=C(c2ccccc2)c2ccc(F)cc2)CC1,inactive,inactive,inactive,inactive,,inactive,inactive,,inactive,inactive
COc1cc(SC)ccc1C(=O)N1CCC(Cc2ccccc2)CC1,inactive,inactive,inactive,inactive,,inactive,inactive,inactive,inactive,
